Here are results for 59 compounds from PubChem BioAssay AID720504 (National Center for Advancing Translational Sciences (NCATS), 2013).

In all, about 360,000 compounds went through this assay and about 10,000 (2.8%) were called active. Another 4% or so got no clear call; they are omitted. The entries come from a sample that favours actives as a whole. A number with no mark means an inactive call. Calls come from the whole dose curve; as a rule, active = well fitted inhibition curve with a large enough effect; inconclusive = small, poorly fitted or top-dose-only effect; inactive = flat fitted curve, though single readings scatter.
% is set by controls: 0 for no effect and ±100 for the full control effect; potency is the fitted concentration of half-maximal effect.

The target of this assay is Serine/threonine-protein kinase PLK1 (Homo sapiens) (UniProt P53350). As to the kind of experiment: qHTS for Inhibitors of PLK1-PDB (polo-like kinase 1 - polo-box domain): Primary Screen. For max response, negative = inhibition: series mostly up to about 57 µM. Note: nearly all actives have a fitted effect of over 65% in size. The conditions noted are these: Plk1 PBD binding of FITC phosphopeptide, fluorescence polarization.
Sequence of Serine/threonine-protein kinase PLK1 (Homo sapiens) (P53350 whole entry, looked up, the tested form may be a part): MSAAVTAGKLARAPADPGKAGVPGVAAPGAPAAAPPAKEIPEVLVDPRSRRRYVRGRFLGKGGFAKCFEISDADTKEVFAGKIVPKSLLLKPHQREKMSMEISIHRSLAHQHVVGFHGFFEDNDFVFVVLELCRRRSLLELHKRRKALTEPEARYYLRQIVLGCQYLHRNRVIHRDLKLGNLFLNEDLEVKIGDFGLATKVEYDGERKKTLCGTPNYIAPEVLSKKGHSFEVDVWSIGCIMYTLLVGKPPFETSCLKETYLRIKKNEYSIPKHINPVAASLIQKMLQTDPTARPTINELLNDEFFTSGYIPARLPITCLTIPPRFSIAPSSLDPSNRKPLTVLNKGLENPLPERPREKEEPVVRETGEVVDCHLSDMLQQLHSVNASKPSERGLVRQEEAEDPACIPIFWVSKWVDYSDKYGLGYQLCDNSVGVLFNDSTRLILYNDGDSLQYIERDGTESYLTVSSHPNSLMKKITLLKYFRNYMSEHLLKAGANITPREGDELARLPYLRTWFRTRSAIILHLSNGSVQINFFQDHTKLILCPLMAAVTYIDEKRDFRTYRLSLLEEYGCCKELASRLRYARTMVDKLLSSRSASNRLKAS
On to `Cc1[nH]c2ccccc2c1C(=O)CN1CCCC(C)C1` (centres undefined), for which the max response, negative = inhibition is -2.14%.
Same read-out and setting: then `CC(=O)Nc1cc(-c2ccccc2N(C)C)cn2c(-c3ccc(F)c(Cl)c3)cnc12`, with -6.53%.
As to `Nc1nc(Sc2ncccc2[N+](=O)[O-])n[nH]1`, the max response, negative = inhibition was 4.21%.
As to `COc1ccc(NC(=O)C2=NNC(=O)CC2)cc1S(=O)(=O)N1CCCCC1`, the Potency is 16.8 µM (active).
`CC(C)CC1C(=O)N(Cc2cn(Cc3ccco3)nn2)CCS(=O)(=O)N1Cc1ccc(-c2ccc(Cl)c(Cl)c2)cc1` (centres undefined): the max response, negative = inhibition is -13.6%.
Still for that read-out and setting: then `COC(=O)c1ccccc1SC1CC(=O)N(c2cccc(C)c2)C1=O` (centres undefined), with -24.8%; and `NC(=O)C1(N2CCCC2)CCN(Cc2ccccc2)CC1`, with -7.37%.
With `COc1ccc(NC(=O)ON=C2c3ccccc3-c3ccccc32)cc1`, the max response, negative = inhibition was -8.43%.
The same measure, in the same setting: then `O=C(c1cc(S(=O)(=O)N2CCOCC2)ccc1Cl)N1CCOCC1`, with -9.46%.
On the same count and under the same terms, then `CCCn1cc(S(=O)(=O)c2ccc(C)cc2)c(=O)c2cc(OCC)ccc21`, with -12.4%.
On to `CCCn1c(SCC(=O)c2ccc3c(c2)OCCO3)nnc1C(C)C`, for which the Potency is 2.99 µM (active).
On to `CCCc1nc2ccccc2n1C(C)C(=O)NC(C)(C)C` (centres undefined), for which the max response, negative = inhibition was -5.55%.
The same measure, in the same setting: then `CCOc1ccc(S(=O)(=O)N2CCN(C(=S)NCC3CCCO3)CC2)cc1` (centres undefined), with 1.52%.
On the same count and under the same terms, then `O=C1CSC(=S)N1c1ccc(O)cc1`, with 1.87%.
For the compound `CCCc1ccc(-c2c(C)sc(NC(=O)c3ccnn3C)c2C#N)cc1`, the Potency was 10.6 µM (active).
With `CCC(=O)Nc1sc(C(=O)Nc2ccccc2)c(C)c1C(=O)OC`, the max response, negative = inhibition was -13%.
On the same count and under the same terms, under `CCc1ccc(N(CC(=O)NCc2cccnc2)S(=O)(=O)c2ccccc2)cc1` stands -2.42%; under `CCCC(=O)N1CCC1(C)C(=O)NCc1ccc(SC)cc1` (centres undefined), 4.65%.
On the same count and under the same terms, under `CCCc1nc2c3ccccc3ccn2c1Cc1ccccc1C(F)(F)F` stands -6.42%.
Take `CN1CCN(C(=O)Cn2c(C(F)(F)F)nc3ccccc32)CC1`: the max response, negative = inhibition is -6.38%.
For the compound `CCC1OC(C2CC2)CC2=C1C(=O)OC(C)(C)O2` (centres undefined), the max response, negative = inhibition is -2.05%.
Turning to `Cc1cc(NC(=O)Nc2ccccc2[N+](=O)[O-])no1`, the Potency is 10.6 µM (active).
For the compound `CCc1cc(=O)oc2c(C)c(OCC(=O)NCCN3CCOCC3)ccc12`, the Potency is 21.2 µM (active).
With `O=C(Nc1ccc2c(c1)OCCO2)C1c2ccccc2OCC(=O)N1Cc1ccccn1` (centres undefined), the max response, negative = inhibition is -7.8%.
Same read-out and setting: then `COc1ccc(C(CNC(=O)c2ccc(OCc3cscn3)cc2)N2CCCC2)cc1` (centres undefined), with 3.78%.
On to `COc1ccc(NC(=O)CN2C(=O)NC(C)(c3ccccc3)C2=O)cn1` (centres undefined), for which the max response, negative = inhibition is 2.84%.
The same measure, in the same setting: under `CC1=C(C(=O)N(C(C)C)C(C)C)CC(CC(=O)NCC2CCCCC2)C(=O)N1Cc1ccccc1` (centres undefined) stands -4.13%.
Take `NS(=O)(=O)c1ccc(NC(=S)NNC(=O)c2cccs2)cc1`: the Potency is 29.9 µM (active).
As for `COc1cccc(CN(C)C(=O)CC23CC4CC(CC(C4)C2)C3)c1OC`, the Potency is 29.9 µM (active).
Turning to `COCCNC(=O)Nc1ccc2nc(-c3ccco3)c(-c3ccco3)nc2c1`, the Potency was 21.2 µM (active).
As to `C=CCOc1ccccc1CNn1c(C)n[nH]c1=S`, the max response, negative = inhibition was -12.8%.
As to `CC1(C)OC(=O)C2=C(CC(c3ccccc3)OC2CCc2ccccc2)O1` (centres undefined), the max response, negative = inhibition is -6.04%.
On the same count and under the same terms, then `Cc1cc(Nc2ccc(C)c(C)c2)n2ncnc2n1`, with -12.1%.
On the same count and under the same terms, under `O=C(Cn1c[n+](CC(=O)c2ccc([N+](=O)[O-])cc2)cn1)c1ccc([N+](=O)[O-])cc1` stands -8%.
The same measure, in the same setting: under `CCc1ccc(NC(=O)C(=O)NNC(=O)c2cccs2)cc1` stands -20.4%; under `CCOc1ccccc1NC(=O)CCS(=O)(=O)c1cccc2nsnc12`, 7.52%.
For `Cc1sc(NC(=O)C2C3CCC(O3)C2C(=O)O)c(C(=O)OC(C)C)c1-c1ccc(Cl)cc1` (centres undefined), the Potency is 7.52 µM (active).
Turning to `CCCCCCCCN1C(=O)[C@H](CC(=O)NCc2cccc3ccccc23)C[C@@]2(C(=O)OC)CCCCC=C12`, the max response, negative = inhibition was -2.64%.
Still for that read-out and setting: under `N#Cc1ccc(/C=C2\CCn3c2nc2cc(C(=O)O)ccc2c3=O)cc1` stands -8.35%; under `CCCSc1nc2c(c(=O)n(C)c(=O)n2C)n1Cc1ccc(C)cc1`, -10.2%; under `Cc1cc(C(F)(F)F)nc(SCC(=O)Nc2nccs2)n1`, -4.23%.
Same read-out and setting: under `CN(C)CCN1CCN(c2cc(-c3cccc(Cl)c3)nc3ccnn23)CC1` stands -12.4%.
Turning to `COCCNc1ncnc2c1ncn2[C@H]1CN(Cc2ccc(OC)cc2)C[C@@H](CO)O1`, the max response, negative = inhibition was 5.71%.
Still for that read-out and setting: under `CN[C@H]1C[C@H]2c3cc(Oc4ccccc4C)ccc3CCN2C(=O)[C@H]1[C@H](C)O` stands 0.731%; under `O=C(NCc1ccco1)c1cccc(-c2ccc3nncn3c2)c1`, 6.92%.
Consider `Fc1cccc(Cc2c(-c3ccc(Cl)cc3)nc3ccc(Cl)cn23)c1`, for which the max response, negative = inhibition is 9.81%.
On the same count and under the same terms, under `COc1ccc(S(=O)(=O)N2CCC(C(=O)NCCC(=O)Nc3ccccc3OC)CC2)cc1` stands 2.5%.
On to `Cc1ccnc(-n2sc3ccccc3c2=O)n1`, for which the Potency was 3.77 µM (active).
Take `O=C(/C=C/c1cc2c(cc1Br)OCO2)NCc1ccc(Cl)cc1`: the max response, negative = inhibition was -5.95%.
Turning to `O=C(Nc1ccccc1)c1nnsc1S(=O)(=O)c1ccc(Cl)cc1`, the Potency was 4.74 µM (active).
As for `O=C(c1ccc(CSc2ccccc2)cc1)N1CCCCCC1`, the max response, negative = inhibition was -2.73%.
Turning to `O=C(CCCN1C(=O)C(c2ccccc2)Oc2cccnc21)Nc1ccccc1Br` (centres undefined), the max response, negative = inhibition is 3.26%.
In the case of `CC(C)Oc1ccc(Cc2n[nH]c(=S)n2Cc2ccccc2)cc1Cl`, the Potency is 16.8 µM (active).
Take `COc1ccc(-c2csc(Nc3cccc(C)n3)n2)cc1OC`: the max response, negative = inhibition is 8.19%.
The same measure, in the same setting: under `CC(C)(O)C1=C[N+](=O)CC=C1` stands -9.3%; under `COc1cc(NC(=O)CSC(=S)N2CCCC2)c(OC)cc1Cl`, -15.5%.
Still for that read-out and setting: then `N#Cc1ccc(-c2ccc3nccn3c2)cc1`, with -5.23%.
Consider `O=C(N[C@H]1CC[C@H](CC(=O)N2CCCCC2)O[C@@H]1CO)c1cccc(F)c1`, for which the max response, negative = inhibition was 6.09%.
Still for that read-out and setting: then `Cc1nn(-c2ccccc2)c(Cl)c1/C=C/C(=O)c1ccc(O)cc1`, with -17.2%.
